Data on 40 compounds can be found in PubChem BioAssay (NCATS).

Inconclusive results are not listed. The source made the active and inactive calls. Calls follow the shape of the full dose curve.

Chain of Retinoic acid receptor RXR-alpha (Homo sapiens) (P19793 whole entry, looked up): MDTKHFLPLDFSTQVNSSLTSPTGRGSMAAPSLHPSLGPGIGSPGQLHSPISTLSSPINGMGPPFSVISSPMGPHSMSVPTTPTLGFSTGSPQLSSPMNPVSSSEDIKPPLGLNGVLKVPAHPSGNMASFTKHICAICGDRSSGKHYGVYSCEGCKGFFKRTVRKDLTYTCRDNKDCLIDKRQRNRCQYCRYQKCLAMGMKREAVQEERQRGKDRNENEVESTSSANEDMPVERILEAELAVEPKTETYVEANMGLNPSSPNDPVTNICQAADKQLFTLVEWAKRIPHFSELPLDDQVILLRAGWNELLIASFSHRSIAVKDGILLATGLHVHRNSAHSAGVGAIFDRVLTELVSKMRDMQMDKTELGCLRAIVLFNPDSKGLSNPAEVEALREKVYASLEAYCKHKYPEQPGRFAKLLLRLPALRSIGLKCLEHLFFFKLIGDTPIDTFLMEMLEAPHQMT

The experiment has as its target Retinoic acid receptor RXR-alpha (Homo sapiens) (UniProt P19793). Briefly: qHTS assay for small molecule agonists of retinoid X receptor alpha signaling (AID 588544). The settings on record: HEK293T RXRa-UAS-bla, beta-lactamase reporter, 18 h; series mostly up to 76.7 µM. An excerpt: NIH Chemical Genomics Center [NCGC] U.S. Environmental Protection Agency [EPA] National Institutes of Environmental Health Sciences [NIEHS] National Toxicology Program [NTP] NCGC Assay Overview The Retinoid X receptor (RXR), a nuclear hormone receptor is expressed in liver, spleen, placenta, epidermis, central nervous system. These receptors are able to form homo and heterodimers with other nuclear receptors and due to this heterodimerizing ability, RXR functions as master regulators producing diverse physiological effects. Three subtypes of RXR exist; alpha, beta and gamma. Retinoid X receptor alpha (RXR-alpha) has potential roles in metabolic signaling pathways, skin alopecia, dermal cysts, cardiac development, insulin sensitization etc. Therefore screening environmental chemicals on RXR-alpha signaling can be used for the studies focused on such therapeutic applications.
NCGC Assay Protocol Summary Using a beta-lactamase reporter-gene under control of Retinoid X receptor--alpha (RXR-alpha) response element, a cell-based assay [GeneBLAzer (RXR-alpha -UAS-bla assay developed by Invitrogen] was used to measure RXR-alpha ligands signaling. GeneBLAzer RXR-alpha -UAS-bla HEK293T cells were used with assay medium containing 2% charcoal-stripped FBS. The assay was performed in clear bottom black Greiner 1536-well plates. 9-cis-retinoic acid was used in the screen as the positive control. Library compounds were measured for their ability to stimulate the reporter gene activity. Compounds were screened in a titration series in 1536-well format. The fluorescence intensity (405 nm excitation, 460/530 nm emission) was measured using an EnVision plate reader. Data was normalized relative to 9-cis-retinoic acid control (500 nM, 100%), and DMSO only wells (basal, 0%). Concentration-response titration points for each compound were fitted to the Hill equation yielding concentrations of half-maximal stimulation (EC50) and maximal response (efficacy) values. qHTS protocol for RXR-alpha beta-lactamase assay in agonist mode [Step] [Parameter] [Value] [Description] 1. Reagent; 6 uL; 2500 cells/well 2. Incubation; 37 C for 4 hrs 3. Compounds; 23 nL; 0.59 nM to 92 uM 4. Controls (9-cis-retinoic acid); 23 nL, - One column with dose response, start 38 uM, 1:3 dilutions in duplicates - Final concentrations of 500 nM and 50 nM in two columns 5. Incubation; 37 C for 18 hrs 6. Detection reagent; 1 uL of CCF4-dye 7. Incubation; RT for 2 hrs 8. Detection; Fluorescence; Envision plate reader
Background: qHTS replaces the single test concentration by a dilution series.
Regarding `CCOP(=S)(OCC)Oc1nc(Cl)c(Cl)cc1Cl`, the outcome was inactive.

`C=C(Cl)CCl`: the compound was classed as inactive.

Consider `Nc1ccc(Cl)c(Cl)c1`, for which the result was inactive.

On to `Cc1ccc(N)c(C)c1`, for which the compound was classed as inactive.

Take `OCCCCO`: the result was inactive.

Take `c1ccc(P(c2ccccc2)c2ccccc2)cc1`: the result was inactive.

On to `CC1CC(=O)O1` (stereo not given), for which the outcome was inactive.

For `COc1cc(-c2ccc(N)c(OC)c2)ccc1N`, the compound was classed as inactive.

`CC(Cl)CCl` (stereo not given): the result was inactive.

Regarding `ClCCOCCCl`, the result was inactive.

As to `Clc1ccccc1`, the compound was called inactive.

On to `CCCCC#N`, for which the compound was called inactive.

Regarding `O=C(O)C(Cl)Br` (stereo not given), the compound was called inactive.

On to `Cc1ccc2c(C)cccc2c1`, for which the outcome was inactive.

For the compound `Nc1cccc(Cl)c1`, the call was inactive.

Consider `O=P(OCCCl)(OCCCl)OCCCl`, for which the compound was called inactive.

For the compound `O=[N+]([O-])c1cccc2c([N+](=O)[O-])cccc12`, the compound was called inactive.

Turning to `Cc1cccc(C)c1N`, the result was inactive.

For `Cc1ccc(N)cc1N`, the result was inactive.

In the case of `Nc1ccc(Oc2ccc(N)cc2)cc1`, the call was inactive.

With `CC(C)CC(C)N` (stereo not given), the compound was classed as inactive.

For `CCN(CC)CCO`, the outcome was inactive.

Take `N#CC(Br)Br`: the call was inactive.

As to `O=c1ccc(=O)[nH][nH]1`, the outcome was inactive.

Consider `COC(C)(C)C`, for which the result was inactive.

Take `Cc1cc(-c2ccc(N)c(C)c2)ccc1N`: the compound was called inactive.

For the compound `Oc1ccc(Cl)c(Cl)c1`, the result was inactive.

For the compound `Nc1cc(Cl)cc(Cl)c1`, the call was inactive.

On to `ClC(Cl)Br`, for which the compound was called inactive.

With `ClC(Cl)c1ccccc1`, the call was inactive.

With `[O-][Cl+]O`, the outcome was inactive.

Consider `CN(C)c1ccc(N(C)C)cc1`, for which the compound was called inactive.

As for `ClCCCCl`, the outcome was inactive.

With `CCCCOC(=O)c1ccccc1N`, the call was inactive.

For the compound `Nc1ccc(-c2ccc(N)cc2)cc1`, the call was inactive.

In the case of `c1ccc(Nc2ccc(Nc3ccccc3)cc2)cc1`, the compound was classed as inactive.

On to `Nc1ccc2ccccc2c1`, for which the call was inactive.

For the compound `CC(C)C#N`, the call was inactive.

With `Oc1cccc(Cl)c1`, the call was inactive.

Consider `BrC(Br)Br`, for which the outcome was inactive.
